For 3 compounds, inhibition results are on record in PubChem BioAssay AID1907 (The Scripps Research Institute Molecular Screening Center, 2009).

The whole screen tested about 1,900 compounds, of which about 1,200 (63%) were called active. Rule as the data show it: active = inhibition above about 22%; inactive = the rest. So high a share suggests a set chosen from earlier hits. A selection follows.

The nature of the test: cytotoxic compounds in IEC-6 epithelial cells, confirmation, cytotoxicity control, cell-based, luminescence (AID 1907).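 Also: 0% = vehicle and 100% = reference cytotoxic drug.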 The following applies: IEC-6 rat intestinal epithelial viability, at 5 µM, stronger effect = higher value.
On to `CC1=CC(=Cc2sc3ccccc3[n+]2C)C=C(C)O1`, for which the inhibition (in general, the change of the read-out against control, counted positive when it falls) was 32.9% (active).
The same measure for `Cc1cc2ccccn2c1C(C[N+](=O)[O-])c1c(F)cccc1Cl` (stereo not drawn): 10.8% (inactive).
On to `COc1cc(-n2c(=S)[nH]c3ccc(C)cc3c2=O)c(Cl)cc1Cl`, for which the inhibition was -14.8% (inactive).
